{
  "source": "PubChem BioAssay (NCI)",
  "note": "Values joined by “and” are separate entries in the source; they are usually repeats but may differ in a detail not shown here. Equal entries are not always repeated. Compounds without any hit were thinned out: in the full panel of roughly 83,000, 20% have a hit.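 Each cell line was grown in a 96-well plate and treated with one concentration of compound for 48 hours. Values below 10 were considered active.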 Active and inactive are the calls of the source.",
  "data": [
    {"test_system": "HL-60(TB) leukemia", "test": "NCI-60 one-dose screen, 48 h (100 = growth as untreated, 0 = no growth, -100 = all killed)", "settings": "10 µM unless noted", "values": [
      {"smiles": "CC(=O)Nc1ccc(S(=O)(=O)Cl)cc1", "growth": "103% (inactive)"},
      {"smiles": "Nc1ncnc2c1c(-c1ccc(Oc3ccccc3)cc1)nn2C[C@H]1SSC[C@@H]1O", "growth": "-22.5% (active)"},
      {"smiles": "C(=C\\c1nc2ccccc2s1)/c1ccc(N2CCOCC2)s1", "growth": "24% (inactive)"},
      {"smiles": "O=C(CCc1nnc(Cn2cnc3nc[nH]c3c2=O)o1)c1nc2ncccc2[nH]1", "growth": "99.9% (inactive)"},
      {"smiles": "Cc1cc(N(CCCNc2ccnc3cc(Cl)ccc23)Cc2ccc3c(c2)OCO3)nc(N2CCOCC2)n1", "growth": "-69.7% (active)"},
      {"smiles": "NC(N)=NN=C(c1ccccc1)c1ccccc1", "growth": "-8.59% (active)"},
      {"smiles": "Nc1cc2c(cc1N)-c1ccccc1C2", "growth": "7.76% (active) and 64.3% (inactive)"},
      {"smiles": "CC(=O)NC(Cc1ccccc1)C(=O)Oc1ccc2ccccc2c1", "note": "(stereo not given)", "growth": "110% (inactive) and 83.4% (inactive)"},
      {"smiles": "O=S(=O)(Nc1nccs1)c1ccc(Nc2nc(-c3ccncc3)cs2)cc1", "growth": "98.6% (inactive)"},
      {"smiles": "NNC(=O)c1nc(N)n(-c2ccc(S(N)(=O)=O)cc2)n1", "growth": "99.5% (inactive)"},
      {"smiles": "Nc1ccc(S(=O)(=O)O)c2ccc(N=Nc3ccc(N=Nc4ccc(S(=O)(=O)O)cc4)c4ccccc34)c(O)c12", "growth": "70.5% (inactive)"},
      {"smiles": "CC1(C)NCCC[C@]2(C)[C@H]3CC[C@@H]4[C@H]5[C@H](C(=O)/C=C/c6ccccn6)CC[C@]5(CO)CC[C@@]4(C)[C@]3(C)CC[C@@H]12", "growth": "-31.8% (active)"},
      {"smiles": "Cc1ccc(Cc2cnc(NC(=O)c3cc(Br)cs3)s2)cc1", "growth": "8.08% (active)"},
      {"smiles": "Cc1ccc2nc3c(n2c1)C(=O)C(=O)c1ccccc1-3", "growth": "-59.1% (active)"},
      {"smiles": "CCOC(=O)CSc1nnc(-c2cc3c([nH]c4ccccc43)c(-c3cccc(O)c3)n2)n1-c1ccc(C)cc1", "growth": "45.3% (inactive)"},
      {"smiles": "COc1ccc(C(=O)N2NC(=O)/C(=C/c3ccc(F)cc3)N=C2c2ccccc2)cc1", "growth": "3.84% (active)"},
      {"smiles": "CN(C)c1ccc(N=Nc2ccccn2)c(O)c1", "growth": "-36.3% (active)"},
      {"smiles": "O=C(c1ccc(Cl)cc1Cl)N1CCOCC1", "growth": "105% (inactive)"},
      {"smiles": "O=C(Nc1ccc(CN2CCc3nc4cc(O)c(O)cc4cc32)cc1)c1ccc(Cl)c(Cl)c1", "growth": "114% (inactive)"},
      {"smiles": "NCc1c(O)ccc2ccccc12", "growth": "102% (inactive)"},
      {"smiles": "Cc1ccc(-c2nc([P+](c3ccccc3)(c3ccccc3)c3ccccc3)c(N3CCOCC3)o2)cc1", "growth": "-27.7% (active)"},
      {"smiles": "COc1ccc(-c2nn(-c3cccc(Cl)c3)cc2-c2c(C#N)c(=O)n3[nH]c(-c4ccccc4)nc3c2C#N)cc1", "growth": "79.9% (inactive)"},
      {"smiles": "Cc1cc(-c2ccccc2)c(C)n1Cc1ccc(Cl)cc1", "growth": "-27.2% (active)"},
      {"smiles": "COc1ccc(-c2ccc(NNC(=O)c3ccc(F)cc3)nn2)cc1OC", "growth": "46.9% (inactive)"},
      {"smiles": "CCOC(=O)c1ccc2c(c1)nc(-c1ccc(Cl)cc1)n2-c1cc(C(C)(C)C)[nH]n1", "growth": "-14.7% (active)"},
      {"smiles": "CCCCCCCCCCCC[N+]1(CCCCCCCCCCCC)CCCC(C)C1", "note": "(stereo not given)", "growth": "-79.5% (active)"},
      {"smiles": "OCCCC1CCN(C(Cc2ccccc2)c2ccccc2)CC1", "note": "(stereo not given)", "growth": "95.8% (inactive)"},
      {"smiles": "O=C(O)C1CSC(c2ccccc2)N1", "note": "(stereo not given)", "growth": "128% (inactive)"},
      {"smiles": "COc1cc(N=C2C(=O)N(Cc3ccccc3)c3ccccc32)cc(OC)c1OC", "growth": "69.9% (inactive)"},
      {"smiles": "COc1cc(-c2cc3ncccc3c3nc(N)c4cccnc4c23)cc(OC)c1OC", "growth": "6.71% (active)"},
      {"smiles": "Cc1nc(Nc2ccccn2)sc1C(=O)/C=C/c1ccc(Cl)cc1", "growth": "-38.8% (active)"},
      {"smiles": "OCc1nnn(-c2ccccc2)c1CO", "growth": "89.1% (inactive)"},
      {"smiles": "COc1cc(-c2nc(SCC(C)C)nc(Nc3cccc4ccccc34)c2C#N)cc(OC)c1OC", "growth": "79.1% (inactive)"},
      {"smiles": "COc1ccc(/C=C2/SC(=Nc3c(C)nn(-c4ccccc4)c3N)NC2=O)cc1", "growth": "16.6% (inactive)"},
      {"smiles": "Cc1cc(O)c2c(c1)C[C@H]1[C@@H]3CC[C@H]4CC(=O)CC[C@]4(C)[C@H]3CC(=O)[C@]21C", "growth": "73.9% (inactive)"},
      {"smiles": "OCc1cccnc1", "growth": "117% (inactive)"},
      {"smiles": "O=C1OCC2=C1C(c1cccc(Cl)c1)c1cc3c(cc1N2CCO)OCCO3", "note": "(stereo not given)", "growth": "-20% (active)"},
      {"smiles": "CCOc1nc(-c2ccccc2)cc2c(O)c(C(=O)N/N=C/c3ccccc3)[nH]c(=O)c12", "growth": "101% (inactive)"},
      {"smiles": "Cc1c(Cc2ccccc2)c(=O)oc2c(C)c(OCc3n[nH]c(=S)o3)ccc12", "growth": "69.7% (inactive)"},
      {"smiles": "COc1ccc([N+](=O)[O-])cc1OC", "growth": "85.5% (inactive) and 99.2% (inactive)"}
    ]}
  ]
}
